# Laboratory results as given in PubChem BioAssay (NCI).
# This is part of a sample that, as a whole, favours compounds with a hit. Of some 83,000 tested, about 20% had one in any assay.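 Treatment: one concentration, 48 hours, 96-well format. Scoring: percent growth, with anything below 10 considered active.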 A number with no mark means an inactive call. Activity calls are given as the source filed them.
# Legend:
# Experiment in all cases: NCI-60 one-dose screen, 48 h (100 = growth as untreated, 0 = no growth, -100 = all killed)
# HCT-15 colon = settings: 10 µM unless noted
# SNB-75 CNS = settings: 10 µM
# SNB-19 CNS = settings: 10 µM unless noted
# U251 CNS = settings: 10 µM unless noted
# PC-3 prostate = settings: 10 µM unless noted
# SK-MEL-5 melanoma = settings: 10 µM unless noted
# UACC-62 melanoma = settings: 10 µM unless noted
# LOX IMVI melanoma = settings: 10 µM unless noted
# SK-MEL-28 melanoma = settings: 10 µM unless noted
# SK-MEL-2 melanoma = settings: 10 µM unless noted
# EKVX NSCLC = settings: 10 µM unless noted
# SN12C renal = settings: 10 µM unless noted
# UO-31 renal = settings: 10 µM unless noted
# TK-10 renal = settings: 10 µM unless noted
# CAKI-1 renal = settings: 10 µM unless noted
# A498 renal = settings: 10 µM unless noted
# CCRF-CEM leukemia = settings: 10 µM unless noted
# MOLT-4 leukemia = settings: 10 µM unless noted
# ACHN renal = settings: 10 µM unless noted
Structure (SMILES),growth (HCT-15 colon),growth (SNB-75 CNS),growth (SNB-19 CNS),growth (U251 CNS),growth (PC-3 prostate),growth (SK-MEL-5 melanoma),growth (UACC-62 melanoma),growth (LOX IMVI melanoma),growth (SK-MEL-28 melanoma),growth (SK-MEL-2 melanoma),growth (EKVX NSCLC),growth (SN12C renal),growth (UO-31 renal),growth (TK-10 renal),growth (CAKI-1 renal),growth (A498 renal),growth (CCRF-CEM leukemia),growth (MOLT-4 leukemia),growth (ACHN renal)
COc1ccc(C(=O)c2cc(OC)c3c(c2)OCO3)cc1O,19.1%,30.6%,41%,27.9%,29.4%,-52% (active),43.6%,26.7%,65.6%,71.7%,58.4%,31.4%,46.6%,66%,55.5%,61.9%,16.5%,17.8%,
COC(OC)c1ccccc1,105%,91%,121%,99.3%,93.1%,107%,107%,88.2%,104%,,103%,102%,85.4%,117%,95.4%,132%,119%,108%,102%
O=C(O)Cc1cccc(=O)c(O)c1C(=O)O,106%,107%,105%,109%,95.7%,108%,100%,101%,110%,97.5%,110%,101%,,108%,96.1%,114%,98.3%,106%,101%
C=C1CCC2C3(C)COC(c4ccccc4)OC3CCC2(C)C1/C=C/C1=CCOC1=O (stereo unspecified),45.6%,51.7%,71.8%,40.1%,26.6%,76.5%,58.8%,16.1%,98.1%,51.3%,96.1%,24%,52.6%,61.3%,,106%,-46.7% (active),45.5%,71.3%
O=C(Oc1ccccc1[N+](=O)[O-])C1CCCN1C(=O)OCc1ccccc1 (stereo unspecified),101%,99%,103%,96.8%,97.3%,101%,109%,84.2%,102%,,96.7%,98.7%,90.1%,112%,93.7%,95.5%,99.1%,83.5%,105%
CN(C)CCN1C(=O)c2ccc3c4c(ccc(c24)C1=O)C(=O)N(CCN=C=S)C3=O,-78.2% (active),-75.3% (active),-92.3% (active),-95.7% (active),-80.3% (active),-98.8% (active),-92.5% (active),-82.3% (active),-87.7% (active),-75% (active),-95.2% (active),-89.5% (active),-95.4% (active),-95.3% (active),-80% (active),-97.8% (active),-50.6% (active),-52.2% (active),
Cc1ccc(S(=O)(=O)C2=C3C(=C(c4ccccc4)c4ccccc43)CN(S(=O)(=O)c3ccc(C)cc3)C2)cc1,39%,56.1%,82.1%,38.4%,30.1%,81.9%,36.9%,-76.5% (active),88%,36.8%,77.9%,55.3%,32.3%,,,87.5%,-7.65% (active),-6.7% (active),43.3%
CCC(C)/C(=C\C#N)NCCCN/C(=C/C#N)C(C)CC (stereo unspecified),97%,92.1%,109%,104%,89.4%,108%,104%,93.7%,111%,,101%,99.7%,82.4%,119%,96.5%,124%,97.4%,99.4%,97.1%
O=C(c1ccccc1)C1OC1c1ccc([N+](=O)[O-])cc1 (stereo unspecified),70.8%,70%,95.3%,64.8%,63.2%,52.7%,71.4%,29%,97.4%,,89.2%,76.7%,136%,50%,72.7%,110%,35.1%,76.2%,75.3%
